Compound activity deposited in PubChem BioAssay by National Center for Advancing Translational Sciences (NCATS).
UDG counterscr – blocks uracil-DNA glycosylase in AID counter-screen; FRET deamination/UDG coupled assay, UDG read, 4 h; Potency, µM (titrated, usually from 115 µM), for the others: at the highest dose activity change, negative = inhibition, hits mostly inhibitors; 91,000 tested, 0.14% active; AID 1347430; also: nearly all actives have a fitted effect of over 65% in size
AID inhibitor – inhibitors of human activation induced cytidine deaminase. AID deamination FRET fluorescence, UDG-coupled, 4 h. AID 1347428. Q9GZX7. 91,000 tested, 0.32% active. Potency, µM (top dose mostly 115 µM), usual class: inhibitors; also: nearly all actives have a fitted effect of over 25% in size
Target sequence (Q9GZX7 whole entry, looked up): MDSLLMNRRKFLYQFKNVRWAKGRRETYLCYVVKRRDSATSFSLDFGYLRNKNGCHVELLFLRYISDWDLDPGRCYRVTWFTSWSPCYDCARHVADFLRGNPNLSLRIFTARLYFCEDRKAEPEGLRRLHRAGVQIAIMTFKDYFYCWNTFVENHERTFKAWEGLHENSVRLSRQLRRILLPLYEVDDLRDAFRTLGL
The depositor's hits bear a star; i = inactive; ? = inconclusive; ! = repeats disagree; [ ] = remark or other dose. In the library only some 0.4% were active in any assay of this set; here they are far more common. Calls follow the shape of the dose curve; as a rule, active = well fitted curve in the direction sought with a large enough effect; inconclusive = small, poorly fitted or top-dose-only effect, or another doubt; inactive = no such curve, though single readings can be large; an effect the other way counts as inactive or inconclusive. % is scaled to controls: 0 for no effect and ±100 for the full control effect; potency is read from the fitted curve at half-maximal effect.

SMILES | UDG counterscr | AID inhibitor
Cc1ccc(C(=O)Nc2ccc(S(=O)(=O)O)c3cc(S(=O)(=O)O)cc(S(=O)(=O)O)c23)cc1NC(=O)c1cccc(NC(=O)Nc2cccc(C(=O)Nc3cc(C(=O)Nc4ccc(S(=O)(=O)O)c5cc(S(=O)(=O)O)cc(S(=O)(=O)O)c45)ccc3C)c2)c1 | 8.1% | 7.08µM*
CCOc1ccccc1OC(=O)c1ccc(F)cc1Cl | -6.3% | i
COc1cccc(CNC(=O)c2ncoc2-c2cccs2)c1 | -18.5% | i
Cc1ccc(NC(=O)CSC2CCCC2)c(Br)c1 | -3.3% | i
CCc1nn(C(C)C(=O)N2CCN(c3cccc(C(F)(F)F)c3)CC2)c(=O)c2cc3occc3n12 (centres undefined) | -14.9% | 31.6µM*
CCOc1ccc(-n2c(Cc3ccccc3)nnc2SCc2nc(-c3ccccc3OC)no2)cc1 | -18.9% | ?
Clc1ccc(-c2noc3ncnc(NCCc4ccccc4)c23)cc1 | -10.3% | 25.1µM*
CCn1cc(S(=O)(=O)c2ccc(OC)cc2)c(=O)c2cc(F)c(N3CCC(C)CC3)cc21 | -26.3% | 17.8µM*
CCCOc1ccc(C(=O)N(Cc2ccc(C(C)C)cc2)C2CCS(=O)(=O)C2)cc1 (centres undefined) | -17.8% | ?
COc1cc(OC)c(N(C)C(=O)c2nn(C)c3c2CSc2ccccc2-3)cc1Cl | -17.2%[57.5 µM] | 44.7µM*
COc1ccccc1Cc1nc2ccccc2nc1SCC(=O)N1CCCCC1 | 89.1µM* | ?
Cc1noc2ncnc(NCCc3ccccc3)c12 | -4.3% | ?
O=C(NCc1ccccn1)c1ccc2c(c1)N(Cc1ccccc1)C(=O)c1ccccc1S2=O (centres undefined) | -5.6% | i
NC(=O)c1ccc(CN(C(=O)Cc2cccs2)C2CC2)cc1 | -5.2% | i
CC/C=C(/C)C(=O)NCC(c1cccs1)N(C)C (centres undefined) | -2.3% | i
N#Cc1nc(-c2ccco2)oc1N1CCN(C(=O)NCC2CC2)CC1 | -4.0% | i
Cc1ccccc1/C=C(/C#N)c1nc2ccccc2s1 | -19.5% | i
O=C(CCc1ncc(-c2ccccc2F)o1)N1CCN(S(=O)(=O)c2ccc(F)cc2F)CC1 | -10.4% | i
Cc1nc2c(C(=O)NCCc3ccccc3)c[nH]n2c(=O)c1Cc1ccc(F)cc1Cl | -7.3% | i
Cc1cc(C)cc(OCCN(C)C(=O)c2cc(=O)[nH]c3ccccc23)c1 | -3.1% | i
Cc1ccc(-n2[nH]c(CSc3nnnn3-c3ccccc3)cc2=O)cc1 | 89.1µM* | i
Cn1c2ccccc2c2c(C(=O)N3CCN(c4cccc(C(F)(F)F)c4)CC3)cn(C3CCCCC3)c(=O)c21 | -13.1% | ?
CCCn1nc(C)cc1-c1nn2c(-c3cc(F)ccc3F)nnc2s1 | 3.1% | i
O=C(NCc1cccc(Cl)c1)c1cc2cc(Cl)ccc2[nH]1 | 2.5% | i
CCOc1ccc(C(=O)Nc2ccc3nc(N(CC)CC)cc(C)c3c2)cc1 | -6.7% | i
SMILES | UDG counterscr | AID inhibitor
Cc1ccc(N2CC(c3nc4ccccc4n3CCC3CCCCC3)CC2=O)cc1 (centres undefined) | ? | i
O=C(Nc1nc(C23CC4CC(CC(C4)C2)C3)cs1)c1ccncc1 | 6.4% | i
c1ccc(CCNc2nc(Nc3ccccc3)c3nccnc3n2)cc1 | -4.1% | i
CC(C)(C)NC(=O)NC(=O)CSc1nnc(-c2c[nH]c3ccccc23)o1 | -10.7% | i
COc1cc(NC(=O)CN2C(=O)COc3cc(C(C)(C)C)ccc32)cc(OC)c1 | 1.5% | i
O=C1CC(c2nc3ccccc3n2CCCCOc2ccccc2)CN1c1ccccc1Cl (centres undefined) | 89.1µM* | ?
CC(CC#N)N1CCN(c2ncccn2)CC1 (centres undefined) | -8.2% | i
CCc1ccc(C(=O)C(C)OC(=O)c2ccc(CO)cc2)cc1 (centres undefined) | 0.7% | i
CCCOc1ccc(-c2nn(-c3ccccc3)cc2C2NC(=O)NC(C)=C2C(=O)OCC)cc1 (centres undefined) | 89.1µM* | ?
O=C(c1cccc(Br)c1)C(Cl)C(=O)c1cccc(Br)c1 | -6.2% | i
CCN(CC)CCNC(=O)c1ccc2c(=O)n3nc(Nc4ccccc4OC)sc3nc2c1 | 1.7% | 70.8µM*
Cc1cccc(C)c1NC(=O)c1cc(S(=O)(=O)N2CCCc3ccccc32)ccc1F | 89.1µM* | i
CCCOC(=O)c1cccc(Nc2nc(C(=O)OCC)nc3ccccc23)c1 | 89.1µM* | i
CCOc1ccc(NC(=O)CSc2nc(-c3ccc(OC)cc3)nc3c2Cc2c(CO)cnc(C)c2O3)cc1 | 1.8% | i
CCN1CCN(CCCNC(=O)c2cnn(-c3ccc(C)cc3)c2C2CCN(C(=O)OC(C)(C)C)CC2)CC1 | 9.6% | i
Cc1cc2nc(SCC(=O)Nc3ccc4c(c3)OCO4)n(C)c(=O)c2[nH]1 | -5.8% | i
Cc1cc(C)c(NC(=O)Cn2nnc(-c3nc(-c4ccc(F)cc4)no3)c2N)c(C)c1 | 4.3% | i
CCN(Cc1ccccc1)c1sc(S(=O)(=O)CC)nc1S(=O)(=O)c1ccc(C)cc1 | -18.5% | i
NC(=O)c1cccc(O)c1 | -7.9% | i
N#Cc1cc(C(=O)c2cc(F)ccc2O)cn(C2CCCCC2)c1=O | -13.3% | i
Cc1nc2c(C(=O)NCc3ccccc3)c[nH]n2c(=O)c1Cc1ccccc1Cl | -3.8% | 89.1µM*
CC(C)(Sc1ccc(CCN(CCCCC2CCCCC2)C(=O)NC2CCCCC2)cc1)C(=O)O | 0.3% | 89.1µM*
CCCCSCCCNC(=O)C1CCN(Cc2nc(-c3ccc(CC)cc3)oc2C)CC1 | 89.1µM* | ?
CCN(CC)c1cc(C)c2cc(NC(=O)c3cccc(OC)c3)ccc2n1 | -17.7% | 79.4µM*
CCCNC(=S)Nc1cc(C(=O)OC)cc(C(=O)OC)c1 | 6.2% | i
SMILES | UDG counterscr | AID inhibitor
CCn1c(CC(=O)Nc2ccccc2F)nnc1SCC(=O)Nc1ccccc1F | -7.4% | i
N#C/C(=C\c1ccnc2ccccc12)c1nc2ccccc2s1 | 79.4µM* | ?
COc1ccc(-c2nc3ccccc3n2Cc2ccc(Cl)cc2)cc1 | ? | 44.7µM*
CC(C)(C)OC(=O)N1CCC(c2c(C(=O)NCCc3ccccc3)cnn2-c2ccc(F)cc2F)CC1 | 50.8% | ?
O=C(Nc1cccc2cccnc12)C(c1ccccc1)c1ccccc1 | 89.1µM* | i
Cc1oc(-c2nc(C#N)c(NCCN(C)C)o2)cc1S(=O)(=O)N(C)c1ccccc1 | 2.4% | i
CCOC(=O)C1=C(C)NC(=O)NC1c1cn(-c2ccccc2)nc1-c1ccc(OCC)cc1 (centres undefined) | -16.0% | ?
C=CCNC(=O)NCC(=O)Nc1ccc(F)c(F)c1F | 3.0% | i
CCCCc1ccc(NC(=O)CC2CCCCC2)cc1 | 11.7% | i
CC1CCN(S(=O)(=O)c2cc3c4c(c2)CC(=O)N4CCC3)CC1 | -24.8% | i
CC(C)CNC(=O)C(=O)O | 1.7% | i
COc1ccc(CCNC(=S)NNC(=S)NCC2CCCO2)cc1OC (centres undefined) | 4.2% | i
CCOc1ccccc1N1CC(c2nc3ccccc3n2CCCCOc2cc(C)ccc2C)CC1=O (centres undefined) | -9.6% | i
